# About 7,900 targets were measured; listed, in parts, are those with a hit and a random draw of the rest. About 0.6% of all pairs of compound and target were hits. A number with no mark means an inactive call.
# How the values were obtained:
# Assay in all cases: log2 fold change, soluble protein after heating vs DMSO (PISA); higher = thermal stabilisation; K562 cells, 10 uM, 30 min; active = over 0.2 and 3.5 SD of the protein, either way, in both replicates (recomputed)
# saracatinib = compound: CN1CCN(CCOc2cc(OC3CCOCC3)c3c(Nc4c(Cl)ccc5c4OCO5)ncnc3c2)CC1 [saracatinib]
# In short: (§1)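 K562 cells (2×10^6 cells/mL) were treated with 10 μM compound for 30 min, and aliquots were heated for 3 min over 48°C-58°C. Pooled aliquots were extracted in PBS with 0.5% NP-40 at 4°C, and the supernatant after 21,000xg for 90 min was measured by TMTpro 16plex LC-MS/MS with channel sums equalised. Reported thermal stability, relative to control samples and from duplicates, is a log2 fold change.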
# sotrastaurin = compound: CN1CCN(c2nc(C3=C(c4c[nH]c5ccccc45)C(=O)NC3=O)c3ccccc3n2)CC1 [sotrastaurin]
# In short: as §1
# alvocidib = compound: CN1CC[C@H](c2c(O)cc(O)c3c(=O)cc(-c4ccccc4Cl)oc23)[C@H](O)C1 [alvocidib]
# In short: as §1
# Tubastatin A = compound: CN1CCc2c(c3ccccc3n2Cc2ccc(C(=O)NO)cc2)C1 [Tubastatin A]
# In short: as §1
# [1] = compound: CNC(=O)C1=CC=CC=C1NC2=NC(=NC=C2Cl)NC3=C(C=C(C=C3)N4CCOCC4)OC
# In short: as §1
# defactinib = compound: CNC(=O)c1ccc(Nc2ncc(C(F)(F)F)c(NCc3nccnc3N(C)S(C)(=O)=O)n2)cc1 [defactinib]
# In short: as §1
# rucaparib = compound: CNCc1ccc(-c2[nH]c3cc(F)cc4c3c2CCNC4=O)cc1 [rucaparib]
# In short: as §1
# [2] = compound: CNc1nc(-c2ccc3c(N)n[nH]c3c2)cc(N2C[C@@H](C(=O)NC3CCCCC3)CC[C@H]2C)n1
# In short: as §1
# encorafenib = compound: COC(=O)N[C@@H](C)CNc1nccc(-c2cn(C(C)C)nc2-c2cc(Cl)cc(NS(C)(=O)=O)c2F)n1 [encorafenib]
# In short: as §1
# [3] = compound: COC(=O)[C@H](CCSC)NC(=O)C1=C(C=C(C=C1)NC[C@H](CS)N)C2=CC=CC=C2
# In short: as §1
# [4] = compound: COC1=CC=C(C=C1)CN2C=CC3=C2C=C(C=C3)C(=O)NO
# In short: as §1
# filanesib = compound: CON(C)C(=O)N1N=C(c2cc(F)ccc2F)S[C@@]1(CCCN)c1ccccc1 [filanesib]
# In short: as §1
# zotarolimus = compound: CO[C@H]1C[C@@H]2CC[C@@H](C)[C@@](O)(O2)C(=O)C(=O)N2CCCC[C@H]2C(=O)O[C@H]([C@H](C)C[C@@H]2CC[C@H](n3cnnn3)[C@H](OC)C2)CC(=O)[C@H](C)/C=C(\C)[C@@H](O)[C@@H](OC)C(=O)[C@H](C)C[C@H](C)/C=C/C=C/C=C/1C [zotarolimus]
# In short: as §1
# idasanutlin = compound: COc1cc(C(=O)O)ccc1NC(=O)[C@@H]1N[C@@H](CC(C)(C)C)[C@](C#N)(c2ccc(Cl)cc2F)[C@H]1c1cccc(Cl)c1F [idasanutlin]
# In short: as §1
# alisertib = compound: COc1cc(Nc2ncc3c(n2)-c2ccc(Cl)cc2C(c2c(F)cccc2OC)=NC3)ccc1C(=O)O [alisertib]
# In short: as §1
# [5] = compound: COc1cc2nc(-c3cc(F)ccc3O)nc(N[C@@H]3CNC[C@H]3C(C)(C)O)c2cc1OC
# In short: as §1
# gefitinib = compound: COc1cc2ncnc(Nc3ccc(F)c(Cl)c3)c2cc1OCCCN1CCOCC1 [gefitinib]
# In short: as §1
# [6] = compound: COc1cccc2cc(-c3nc([C@H]4CC[C@H](C(=O)O)CC4)n4ncnc(N)c34)[nH]c12
# In short: as §1
# lapatinib = compound: CS(=O)(=O)CCNCc1ccc(-c2ccc3ncnc(Nc4ccc(OCc5cccc(F)c5)c(Cl)c4)c3c2)o1 [lapatinib]
# In short: as §1
# pictilisib = compound: CS(=O)(=O)N1CCN(Cc2cc3nc(-c4cccc5[nH]ncc45)nc(N4CCOCC4)c3s2)CC1 [pictilisib]
# In short: as §1
# UniProt Q9NYL2, sequence (Q9NYL2 whole entry, looked up): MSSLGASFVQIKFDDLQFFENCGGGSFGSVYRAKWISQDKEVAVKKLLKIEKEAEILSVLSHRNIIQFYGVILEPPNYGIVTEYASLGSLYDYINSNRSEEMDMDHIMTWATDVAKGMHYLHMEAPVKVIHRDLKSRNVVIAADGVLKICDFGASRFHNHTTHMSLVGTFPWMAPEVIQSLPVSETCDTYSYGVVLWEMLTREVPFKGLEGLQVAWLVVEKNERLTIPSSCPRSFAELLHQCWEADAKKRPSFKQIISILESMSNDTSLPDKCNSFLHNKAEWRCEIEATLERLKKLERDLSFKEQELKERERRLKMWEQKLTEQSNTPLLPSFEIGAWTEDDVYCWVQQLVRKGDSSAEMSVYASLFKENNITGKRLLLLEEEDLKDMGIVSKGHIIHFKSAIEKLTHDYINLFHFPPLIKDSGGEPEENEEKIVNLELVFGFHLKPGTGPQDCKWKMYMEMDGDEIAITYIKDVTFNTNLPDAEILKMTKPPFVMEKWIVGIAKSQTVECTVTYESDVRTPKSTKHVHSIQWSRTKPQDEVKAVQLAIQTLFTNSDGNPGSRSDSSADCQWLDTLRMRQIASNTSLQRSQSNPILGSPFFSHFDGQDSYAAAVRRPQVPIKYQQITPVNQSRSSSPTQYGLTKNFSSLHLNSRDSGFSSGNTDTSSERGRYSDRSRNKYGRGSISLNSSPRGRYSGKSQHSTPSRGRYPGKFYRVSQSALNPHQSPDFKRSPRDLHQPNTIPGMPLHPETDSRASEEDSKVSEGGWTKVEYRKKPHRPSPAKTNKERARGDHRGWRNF
# UniProt O15066, sequence (O15066 whole entry, looked up): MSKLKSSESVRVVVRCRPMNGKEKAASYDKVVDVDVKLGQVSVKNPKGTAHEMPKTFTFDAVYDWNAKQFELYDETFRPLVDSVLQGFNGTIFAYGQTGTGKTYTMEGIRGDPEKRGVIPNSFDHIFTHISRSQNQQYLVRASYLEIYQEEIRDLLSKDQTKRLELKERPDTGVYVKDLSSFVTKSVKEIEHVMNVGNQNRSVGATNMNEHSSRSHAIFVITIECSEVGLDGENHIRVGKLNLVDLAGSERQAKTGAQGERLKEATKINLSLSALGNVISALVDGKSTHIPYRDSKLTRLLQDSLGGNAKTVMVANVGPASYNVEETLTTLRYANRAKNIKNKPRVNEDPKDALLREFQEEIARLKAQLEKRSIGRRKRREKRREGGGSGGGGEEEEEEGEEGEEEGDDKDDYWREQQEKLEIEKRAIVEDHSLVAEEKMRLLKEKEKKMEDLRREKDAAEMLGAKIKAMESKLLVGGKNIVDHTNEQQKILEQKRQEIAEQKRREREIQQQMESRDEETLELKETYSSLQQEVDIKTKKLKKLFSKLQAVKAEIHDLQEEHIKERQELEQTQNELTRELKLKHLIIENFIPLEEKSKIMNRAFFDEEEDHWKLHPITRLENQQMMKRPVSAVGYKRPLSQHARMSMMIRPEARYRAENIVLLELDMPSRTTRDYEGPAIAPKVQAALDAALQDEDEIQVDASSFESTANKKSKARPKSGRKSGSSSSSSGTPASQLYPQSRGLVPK
# UniProt O43934, sequence (O43934 whole entry, looked up): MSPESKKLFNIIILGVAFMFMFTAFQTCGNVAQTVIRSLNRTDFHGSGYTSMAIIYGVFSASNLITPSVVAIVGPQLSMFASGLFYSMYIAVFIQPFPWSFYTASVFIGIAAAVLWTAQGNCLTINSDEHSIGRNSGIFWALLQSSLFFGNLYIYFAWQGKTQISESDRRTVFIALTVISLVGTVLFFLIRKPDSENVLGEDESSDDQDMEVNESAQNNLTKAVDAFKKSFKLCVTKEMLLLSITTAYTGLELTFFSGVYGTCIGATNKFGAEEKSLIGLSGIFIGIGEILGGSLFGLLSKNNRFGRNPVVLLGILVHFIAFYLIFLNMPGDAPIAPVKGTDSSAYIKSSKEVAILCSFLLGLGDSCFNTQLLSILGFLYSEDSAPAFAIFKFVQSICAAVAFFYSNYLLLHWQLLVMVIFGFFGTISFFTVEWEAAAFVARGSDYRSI
# UniProt Q16891, sequence (Q16891 whole entry, looked up): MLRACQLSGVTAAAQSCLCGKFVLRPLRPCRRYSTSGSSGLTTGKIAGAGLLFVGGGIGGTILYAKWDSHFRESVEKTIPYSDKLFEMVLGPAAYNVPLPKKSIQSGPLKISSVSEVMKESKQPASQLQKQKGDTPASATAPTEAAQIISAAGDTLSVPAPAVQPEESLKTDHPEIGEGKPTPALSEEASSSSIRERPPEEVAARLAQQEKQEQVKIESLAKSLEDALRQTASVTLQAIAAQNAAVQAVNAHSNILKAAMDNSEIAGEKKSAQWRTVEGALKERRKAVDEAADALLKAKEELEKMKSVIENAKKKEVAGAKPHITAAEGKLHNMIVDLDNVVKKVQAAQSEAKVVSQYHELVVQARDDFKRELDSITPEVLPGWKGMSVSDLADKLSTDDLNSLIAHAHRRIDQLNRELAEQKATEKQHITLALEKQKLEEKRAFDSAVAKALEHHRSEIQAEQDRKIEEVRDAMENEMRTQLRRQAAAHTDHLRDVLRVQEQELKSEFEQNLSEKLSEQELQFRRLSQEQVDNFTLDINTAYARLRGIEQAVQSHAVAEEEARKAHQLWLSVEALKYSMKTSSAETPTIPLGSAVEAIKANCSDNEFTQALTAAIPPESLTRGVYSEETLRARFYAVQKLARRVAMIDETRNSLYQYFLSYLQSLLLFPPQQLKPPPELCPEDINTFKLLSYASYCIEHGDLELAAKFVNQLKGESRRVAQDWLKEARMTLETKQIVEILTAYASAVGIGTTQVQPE
# UniProt Q9P244, sequence (Q9P244 whole entry, looked up): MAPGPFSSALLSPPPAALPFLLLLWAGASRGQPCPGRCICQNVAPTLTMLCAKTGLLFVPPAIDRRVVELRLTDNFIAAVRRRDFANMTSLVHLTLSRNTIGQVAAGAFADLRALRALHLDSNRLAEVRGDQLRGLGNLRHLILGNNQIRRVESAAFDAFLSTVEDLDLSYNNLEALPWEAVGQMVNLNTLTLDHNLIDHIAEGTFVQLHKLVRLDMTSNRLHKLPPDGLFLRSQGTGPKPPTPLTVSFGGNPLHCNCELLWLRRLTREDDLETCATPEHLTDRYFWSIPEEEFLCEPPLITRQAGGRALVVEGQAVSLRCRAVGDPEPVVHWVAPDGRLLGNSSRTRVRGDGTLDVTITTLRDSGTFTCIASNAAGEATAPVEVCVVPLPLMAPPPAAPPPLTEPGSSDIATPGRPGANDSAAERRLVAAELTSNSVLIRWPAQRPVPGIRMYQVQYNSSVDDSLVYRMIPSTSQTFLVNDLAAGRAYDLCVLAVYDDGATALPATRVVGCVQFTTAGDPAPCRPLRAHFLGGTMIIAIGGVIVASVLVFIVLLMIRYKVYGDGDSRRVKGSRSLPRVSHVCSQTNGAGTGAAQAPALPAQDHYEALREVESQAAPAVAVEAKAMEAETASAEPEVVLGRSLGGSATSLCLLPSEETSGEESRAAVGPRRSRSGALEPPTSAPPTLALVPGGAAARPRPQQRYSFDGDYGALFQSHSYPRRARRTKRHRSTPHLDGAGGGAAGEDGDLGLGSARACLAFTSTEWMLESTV
# UniProt Q15528, sequence (Q15528 whole entry, looked up): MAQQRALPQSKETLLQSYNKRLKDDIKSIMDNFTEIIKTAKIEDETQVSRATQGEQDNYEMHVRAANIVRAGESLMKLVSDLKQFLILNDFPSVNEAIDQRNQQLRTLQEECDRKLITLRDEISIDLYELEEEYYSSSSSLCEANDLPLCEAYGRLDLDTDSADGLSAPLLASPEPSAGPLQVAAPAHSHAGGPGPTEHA
# UniProt Q6P9B9, sequence (Q6P9B9 whole entry, looked up): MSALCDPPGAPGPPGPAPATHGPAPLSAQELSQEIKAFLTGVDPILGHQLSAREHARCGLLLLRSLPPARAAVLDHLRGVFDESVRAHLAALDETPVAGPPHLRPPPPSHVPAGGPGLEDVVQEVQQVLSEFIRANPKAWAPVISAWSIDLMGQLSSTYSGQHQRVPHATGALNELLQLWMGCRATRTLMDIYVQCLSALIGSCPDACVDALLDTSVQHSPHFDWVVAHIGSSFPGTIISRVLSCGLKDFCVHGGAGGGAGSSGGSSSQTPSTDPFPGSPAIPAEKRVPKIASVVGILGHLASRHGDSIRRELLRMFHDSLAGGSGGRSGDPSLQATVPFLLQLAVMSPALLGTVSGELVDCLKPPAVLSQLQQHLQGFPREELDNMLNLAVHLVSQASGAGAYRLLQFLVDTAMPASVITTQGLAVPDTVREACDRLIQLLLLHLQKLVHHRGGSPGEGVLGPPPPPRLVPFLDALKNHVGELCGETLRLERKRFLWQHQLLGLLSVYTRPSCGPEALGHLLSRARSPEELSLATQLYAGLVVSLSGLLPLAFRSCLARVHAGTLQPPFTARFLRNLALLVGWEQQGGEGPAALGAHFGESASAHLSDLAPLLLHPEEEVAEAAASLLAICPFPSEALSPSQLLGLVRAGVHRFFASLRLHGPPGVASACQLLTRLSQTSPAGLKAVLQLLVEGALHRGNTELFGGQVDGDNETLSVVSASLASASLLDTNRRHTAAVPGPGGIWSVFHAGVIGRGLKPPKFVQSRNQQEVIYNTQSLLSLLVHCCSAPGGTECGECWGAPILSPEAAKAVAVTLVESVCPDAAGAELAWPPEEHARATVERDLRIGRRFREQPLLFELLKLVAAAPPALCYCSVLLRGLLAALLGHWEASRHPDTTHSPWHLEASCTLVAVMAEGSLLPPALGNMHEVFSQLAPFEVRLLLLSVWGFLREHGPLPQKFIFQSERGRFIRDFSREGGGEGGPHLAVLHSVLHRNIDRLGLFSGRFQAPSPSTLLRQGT
Target,log2 fold change (saracatinib),log2 fold change (sotrastaurin),log2 fold change (alvocidib),log2 fold change (Tubastatin A),log2 fold change [1],log2 fold change (defactinib),log2 fold change (rucaparib),log2 fold change [2],log2 fold change (encorafenib),log2 fold change [3],log2 fold change [4],log2 fold change (filanesib),log2 fold change (zotarolimus),log2 fold change (idasanutlin),log2 fold change (alisertib),log2 fold change [5],log2 fold change (gefitinib),log2 fold change [6],log2 fold change (lapatinib),log2 fold change (pictilisib)
IMMT isoform 4 (UniProt Q16891),-0.012,-0.002,-0.009,-0.033,-0.014,-0.012,-0.055,-0.007,0.012,0.002,-0.008,-0.122,-0.007,-0.082,-0.049,-0.146,-0.005,0.013,-0.047,0.005
KIF13A (UniProt Q9H1H9),0.063,0.041,-0.01,0.028,0.1,-0.026,0.008,-0.093,-0.025,0.034,0.003,0.01,-0.057,-0.022,-0.022,0.037,0.194,0.139,-0.012,-0.097
MEPCE (UniProt Q7L2J0),-0.019,-0.022,-0.112,-0.104,-0.052,-0.192,-0.056,0.049,0.067,-0.077,-0.706 (active),0.042,0.042,0.036,-0.093,-0.167,0.078,0.013,0.102,-0.013
IK (UniProt Q13123),-0.006,-0.037,0.108,0.05,-0.036,0.013,0.198,-0.059,0.197,0.002,0.056,0.156,0.007,0.102,-0.044,0.07,0.027,-0.096,-0.008,-0.035
LRBA (UniProt P50851),0.039,-0.031,-0.054,0.014,-0.012,-0.015,-0.01,-0.023,0.018,-0.002,-0.004,-0.06,0.002,-0.113,-0.017,0.029,-0.008,0.031,0.009,-0.015
MIEF1 (UniProt Q9NQG6),-0.016,-0.042,-0.031,-0.024,-0.002,0.014,-0.009,-0.088,0.023,-0.018,0.053,-0.18,0.006,-0.066,-0.033,-0.382 (active),0.051,0.001,0.004,-0.027
MFSD11 (UniProt O43934),0.092,0.085,-0.029,0.005,,-0.033,-0.002,-0.127,-0.047,-0.015,-0.029,-0.464 (active),-0.003,-0.055,-0.009,-0.046,-0.064,-0.002,0.041,0.02
MAN2B2 (UniProt Q9Y2E5),-0.015,-0.018,,0.105,0.035,-0.009,-0.158,0.007,0.044,-0.04,-0.077,-0.027,,-0.012,0.022,-0.038,0.044,0.075,-0.026,
IL10RB (UniProt Q08334),0.107,-0.021,,0.022,-0.121,-0.042,0.015,-0.005,-0.093,0.026,-0.161,0.299,,-0.008,,0.048,0.088,,0.011,0.025
MED22 (UniProt Q15528),-0.089,-0.007,-0.055,0.332,-0.051,-0.043,0.021,0.044,0.12,0.097,-0.03,-0.008,0.047,-0.023,0.019,,0.017,-0.171,,
LRFN1 (UniProt Q9P244),0.053,-0.08,-0.44 (active),-0.006,-0.24,-0.048,0.062,-0.028,-0.227,-0.069,-0.054,0.151,0.031,,,0.025,,,-0.048,
KIF3B (UniProt O15066),-0.068,0.005,-0.011,0.002,0.069,0.028,-0.189,-0.063,0.034,-0.043,-0.071,0.04,0.027,-0.252,-0.071,0.164,,0.04,0.035,-0.161
MAP3K20 (UniProt Q9NYL2),-0.106,0.055,0.065,0.004,0.054,-0.018,0.002,0.01,0.02,-0.034,0.04,0.075,0.033,0.064,,0.048,-0.042,-0.059,0,-0.02
KCNK5 (UniProt O95279),-0.444,-0.047,-0.239,,-0.05,,0.05,-1.08 (active),0.017,,0.059,-0.117,-0.044,,-0.408,-0.541,,0.193,-0.227,-0.007
INTS5 (UniProt Q6P9B9),-0.051,-0.06,,-0.133,-0.086,-0.058,,0.044,,0,-0.02,-0.055,,0.045,-0.019,-0.111,-0.017,-0.004,0.13,
LPIN3 isoform 2 (UniProt Q9BQK8),-0.101,0.171,-0.074,0.093,-0.087,-0.022,0.049,0.049,0.051,-0.012,,0.006,0.011,-0.075,0.022,0.111,-0.029,-0.01,0.022,0.147
LMBR1 isoform 3 (UniProt Q8WVP7),0.085,-0.004,-0.06,0.079,-0.045,-0.104,,-0.009,,0.132,-0.165,-0.267,-0.033,0.156,0.016,-0.218,,0.029,-0.043,0.043

# — the supplement of paper PMC10849652
